Molecules are shown by their SMILES. Records with an inconclusive call do not appear. Calls of active or inactive are those of the source. Calls follow the shape of the full dose curve.
% is scaled to controls: 0 for no effect and ±100 for the full control effect; potency is read from the fitted curve at half-maximal effect.

This assay can be described thus: VSVG counterscreen qHTS to identify inhibitors of SARS-CoV-2 cell entry (AID 1645847). Also: nearly all actives have a fitted effect of over 65% in size. The settings on record: VSV-G pseudotyped particle entry, luciferase; series mostly up to 57.2 µM; activity change, negative = inhibition: at the top concentration. The source says:
Assay Provider: Wei Zheng, Ph.D.
National Center for Advancing Translational Sciences, National Institute of Health, Rockville, MD.
SARS-CoV-2 spike protein, within the viral envelope, mediates viral attachment and infection of host cells. The SARS-CoV-2 spike protein specifically binds to the host receptor ACE2 (Angiotensin-converting enzyme 2). This interaction promotes endocytosis of the viral particle, additional events lead to viral-host cell membrane fusion and release of the viral contents, allowing viral replication.
While SARS-CoV-2 requires BSL-3 facilities for live virus work, pseudotyped partices (PP) that incorporate SARS-CoV-2 spike proteins without replication elements could facilitate studies on viral entry mechanisms in a BSL-2 setting. This PP cell entry assay could also enable screening of small molecule compound libraries in BSL-2 setting to identify inhibitors of SARS-CoV-2 cell entry.
SEQUENCE No. (e.g., 1, 2, 3, etc.); […] (e.g., Cells, Incubation, Reagent, etc.); VALUE and DESCRIPTION.
1. Cells. Seed 1500 HEK293-ACE2 cells (Expi293F with stable expression of human ACE2) in 2 microL/well media (DMEM, 10% FBS, 1x L-glutamine, 1x Pen/Strep, 1 ug/ml puromycin) in white 1536-well assay plates (Greiner #782073).
2. Incubation. Incubate at 37 degrees C with 5% CO2 overnight (~16 h).
3. Compound. Dispense 23 nL/well compounds in DMSO via pin transfer.
4. Incubation. Incubate for 1 h at 37C 5% CO2.
5. Reagent. Dispense 2 microL/well of vesicular stomatitis virus G glycoprotein (VSV-G) pseudotyped particles (PP). [a] PPs are produced with murine leukemia virus pseudo-typing.
6. Centrifugation. […]
7. Incubation. Incubate at for 48 h at 37C 5% CO2
8. Centrifugation. Remove supernatant with gentle centrifugation using a Blue Washer (BlueCat Bio).
9. Reagent. Dispense 4 microL/well of Bright-Glo Luciferase detection reagent (Promega #E2620).
10. Incubation. Incubate for 5 min at room temperature.
11. Detection. Read luminescence signal (ViewLux plate reader, PerkinElmer). Data was normalized with wells containing VSV-G PP as 100%, and wells containing bald PP (no fusion protein) as 0%.
A general note: The purpose of a counterscreen is to sort out artefacts and off-target activity.
As for `COc1cc([C@@H]2c3cc4c(cc3[C@@H](O)C3COC(=O)C32)OCO4)cc(OC)c1O` (stereo partly specified), the Potency was 0.541 µM (active).

As to `O=C(c1cc(Cc2n[nH]c(=O)c3ccccc23)ccc1F)N1CCN(C(=O)C2CC2)CC1`, the Potency is 21.5 µM (active).

Regarding `CN(c1ncccc1CNc1nc(Nc2ccc3c(c2)CC(=O)N3)ncc1C(F)(F)F)S(C)(=O)=O`, the Potency was 2.15 µM (active).

On to `CCCCOCCOc1nc(-c2ccc(C(=O)O)c(F)c2)sc1C`, for which the “activity change, negative = inhibition” value was 0% (inactive).

`COc1ccc(C(=O)c2c(C)n(CCN3CCOCC3)c3cc(I)ccc23)cc1`: the Potency is 30.4 µM (active).

For `Cc1cc(Nc2cc(N3CCN(C)CC3)nc(Sc3ccc(NC(=O)C4CC4)cc3)n2)n[nH]1`, the Potency is 0.215 µM (active).

With `CCc1c(C(=O)C(N)=O)c2c(OCC(=O)O)cccc2n1Cc1ccccc1`, the “activity change, negative = inhibition” value was -26.2% (inactive).

Consider `CC(C)[C@H](C(=O)Nc1ccc(C(=O)NO)cc1)c1ccccc1`, for which the Potency is 30.4 µM (active).

For the compound `COc1cc(Nc2ncc3c(n2)-c2ccc(Cl)cc2C(c2c(F)cccc2OC)=NC3)ccc1C(=O)O`, the Potency is 0.108 µM (active).

Regarding `CS(=O)(=O)c1cccc(CNc2nc(Nc3ccc4c(c3)CCC(=O)N4)ncc2C(F)(F)F)c1`, the Potency was 4.29 µM (active).

For the compound `CNC(=O)c1cc(Oc2ccc(NC(=O)Nc3ccc(Cl)c(C(F)(F)F)c3)c(F)c2)ccn1`, the Potency was 10.8 µM (active).

As for `Cc1n[nH]c(C)c1Cc1sc2c(c1C(=O)N1C[C@H](O)CO1)c(=O)n(C)c(=O)n2CC(C)C`, the Potency was 1.24 µM (active).

Take `CN1CC[C@@H](c2c(O)cc(O)c3c(=O)cc(-c4ccccc4Cl)oc23)[C@@H](O)C1`: the Potency is 1.36 µM (active).

As to `O=c1[nH]c(-c2ccc(C(F)(F)F)cc2)nc2c1CSCC2`, the Potency is 1.92 µM (active).

For the compound `O=C(O)c1ccc2c(c1)nc(Nc1cccc(Cl)c1)c1ccncc12`, the Potency is 2.15 µM (active).

As to `COc1c(Cl)cc2c([nH]c3cnccc32)c1NC(=O)c1cccnc1C`, the “activity change, negative = inhibition” value was -21.2% (inactive).

`N#CCNC(=O)c1ccc(-c2ccnc(Nc3ccc(N4CCOCC4)cc3)n2)cc1`: the Potency was 6.81 µM (active).

For `Cc1cc(Nc2nc(N[C@@H](C)c3ncc(F)cn3)ncc2Cl)n[nH]1`, the Potency is 6.81 µM (active).

Turning to `CC(C)(C)c1cnc(CSc2cnc(NC(=O)C3CCNCC3)s2)o1`, the Potency was 1.92 µM (active).

Regarding `CCCS(=O)(=O)Nc1ccc(F)c(C(=O)c2c[nH]c3ncc(-c4ccc(Cl)cc4)cc23)c1F`, the Potency is 21.5 µM (active).

In the case of `COc1cc2nccc(Oc3ccc(NC(=O)C4(C(=O)Nc5ccc(F)cc5)CC4)cc3)c2cc1OC`, the Potency is 8.57 µM (active).

On to `CC(=O)Nc1ccc([C@H](C)C(=O)Nc2ncc(C(C)C)s2)cc1`, for which the Potency was 13.6 µM (active).

For the compound `COc1ccc(-c2c(-c3ccc(O)cc3O)n[nH]c2C)cc1`, the Potency is 12.4 µM (active).

Take `Cc1ccc(C(N)=O)cc1Nc1nccc(-c2cn(C(C)C)c3cnccc23)n1`: the Potency was 2.15 µM (active).

In the case of `O=C(Nc1ccncc1)C(=O)c1cn(Cc2ccc(Cl)cc2)c2ccccc12`, the Potency was 0.961 µM (active).

Turning to `CC(=O)c1c(C)c2cnc(Nc3ccc(N4CCNCC4)cn3)nc2n(C2CCCC2)c1=O`, the Potency is 6.81 µM (active).
